Several values for one entry are separate records, joined by “and”; a condition that tells them apart may be missing. Equal entries are not always repeated. Inconclusive results are not listed. Activity calls are given as the source filed them. Rule for the calls: active = hit-call score of the fitted dose curve at least 0.9, where 1 is the maximum; inconclusive = response in the unintended direction; inactive = score below 0.9.

This experiment is described as follows: CCTE_Shafer_MEA_dev_active_electrodes_number: CCTE's Neural Network Formation Assay for Number of Active Electrodes, Shafer Lab (AID 2284040).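 For AC50: potency for loss of active electrodes versus DMSO so lower counts are hits.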 As to the method: CCTE_Shafer_MEA_dev assay is conducted using Axion Biosystems 48 well microelectrode array (MEA) plates and Maestro recording system. Each well of the MEA plate contains a grid of 16 microelectrodes embedded in the culture surface. Electrically active cells, such as neurons, can be cultured over the electrodes, and electrical activity in these cells can be recorded extracellularly. The spontaneous firing of neurons is captured from each electrode on a microsecond timescale providing both temporally and spatially precise data. […] The CCTE_Shafer_MEA_dev assay uses primary cultures of rat cortical neurons. Recordings are made on days post-plating 5, 7, 9 and 12. As these cultures mature over time, neural networks develop functional activity and form cohesive networks in which electrical activity can be highly coordinated. CCTE_Shafer_MEA_dev_active_electrodes_number is 1 of 19 assay components of the CCTE_Shafer_MEA_dev assay. It measures the number of electrodes in a well with a mean firing rate of at least 5 spikes (action potential firings) per minute during a recording in a microelectrode array (MEA) using Axion Biosystems Maestro 768 channel amplifier with the AxIS adaptive spike detector. To collapse across multiple recordings made on days post-plating 5, 7, 9 and 12, the trapezoidal area-under-the-curve of the component is calculated.Data from the assay component CCTE_Shafer_MEA_dev_active_electrodes_number was analyzed into 1 assay endpoint. This assay endpoint, CCTE_Shafer_MEA_dev_active_electrodes_number, was analyzed in the negative analysis fitting direction relative to DMSO as the negative control and baseline of activity. Using a type of functional reporter, gain or loss-of-signal activity can be used to understand electrical activity.
On the day prior to culture, each well was coated thoroughly with 150 uL of 0.05% polyethyleneimine (PEI, Sigma Cat P3143) in 50 mM HEPES (Sigma Cat H7523) at a pH of 8. The plate was incubated at 37C for one hour. PEI was rinsed out with 500 uL of sterile water three times. Plates were stored at 4C until the day of culture. This culture was plated at a seeding density of 1.5 x 10^5 cells/well on a 48-well MEA plate, prepared as described above. Cells were administered via a 25 uL media/laminin ([…]; Sigma Cat L2020-1MG) drop directly onto the microelectrode array, as adding the cells with the laminin results in better attachment than pre-coating with laminin. After 2 hours, an additional 475 uL of cortical media was added and the cells returned to the incubator. Exposure starts at day 0 of plating and is continued over twelve days of network development until the experiment is terminated. Cells are fed with fresh medium on DIV 5 and 9, following the recordings on those days. The entire volume of media in the well is exchanged and any vehicle or compound treatment is renewed. Complete details are found in OP-NHEERL/ISTD/SBB/TJS/2015-03-r0 (available on request, email shafer.tim@epa.gov). Measurement of the electrical activity is non-invasive, and recordings can be made from the same plate over multiple different days of the culture. In cortical neurons, this allows for the measurement of extracellular action potentials over the period during which networks form in the MEA plate.
For `ClC1=C(Cl)[C@]2(Cl)[C@H]3[C@H]([C@@H]4C=C[C@H]3C4)[C@@]1(Cl)C2(Cl)Cl`, the concentration at half-maximal activity (AC50) was 5.34 µM (active). Take `[Cl-].[Cl-].[Hg+2]`: the AC50 is 0.543 µM (active).

Turning to `O=P(OCCCl)(OCCCl)OCCCl`, the molecule was called inactive. Turning to `CC(C)(C)C(O)(CCc1ccc(Cl)cc1)Cn1cncn1` (centres undefined), the AC50 is 5.02 µM (active). For the molecule `CCNS(=O)(=O)C(F)(F)C(F)(F)C(F)(F)C(F)(F)C(F)(F)C(F)(F)C(F)(F)C(F)(F)F`, the AC50 was 7.41 µM (active) and 2.98 µM (active). As to `COC(=O)Nc1nc2ccccc2[nH]1`, the AC50 is 15.3 µM (active). Take `[O-][Cl+]O`: the result was inactive. With `CN(C)[C@@H]1C(=O)C(C(N)=O)=C(O)[C@@]2(O)C(=O)C3=C(O)c4c(O)cccc4[C@@](C)(O)[C@H]3C[C@@H]12`, the molecule was classed as inactive.

`ClC1=C(Cl)C2(Cl)C3C(Cl)C=CC3C1(Cl)C2(Cl)Cl` (centres undefined): the concentration at half-maximal activity (AC50) is 4.27 µM (active). With `C1=Cc2cccc3cccc1c23`, the outcome was inactive.

`CNC(=O)Oc1cccc2c1OC(C)(C)C2`: the AC50 was 17 µM (active) and 49.6 µM (active). `Nc1cc(Cl)cc(C(=O)O)c1Cl`: the molecule was classed as inactive. Turning to `Clc1ccc(C(c2ccc(Cl)cc2)C(Cl)Cl)cc1`, the concentration at half-maximal activity (AC50) was 4.66 µM (active). The same measure, in the same setting: the value for `Clc1ccc(C(c2ccc(Cl)cc2)C(Cl)(Cl)Cl)cc1` was 4.02 µM (active) and 7.34 µM (active). Consider `OCCOCCO`, for which the molecule was called inactive. In the case of `COP(=S)(OC)SCN1C(=O)c2ccccc2C1=O`, the AC50 is 61.1 µM (active) and 51.5 µM (active). On to `CCC[CH2][Sn]([Cl])([CH2]CCC)[CH2]CCC`, for which the AC50 was 0.0428 µM (active). Consider `CCCCOC(=O)c1ccccc1C(=O)OCc1ccccc1`, for which the half-maximal activity concentration (AC50) is 22.7 µM (active). Consider `CC(C)(O)c1cnn2c(-c3ccc(F)c(-c4c(F)cccc4C#N)c3)cnc2n1`, for which the AC50 is 5.55 µM (active).

By AC50 is commonly meant the concentration at which the activity in the assay is half-maximal.

(Values after PubChem BioAssay (EPA / NIEHS).)
